Assay results reported in PubChem BioAssay.
Several values for one entry are separate records, joined by “and”; a condition that tells them apart may be missing. Equal entries are not always repeated. Activity calls are given as the source filed them.

Legend:
Albumin (Bos taurus) = Albumin (Bos taurus) (UniProt P02769); experiment: compounds binding labelled BSA control protein – biochemical, small-molecule microarray, Alexa647 label, 635/667 nm fluorescence, artefact control for SMM control protein annotation, profiling panel (AID 1118); conditions: BSA-A647 binding, fluorescence 635 nm, higher = more signal;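 also: score merges 667 nm emission intensity and signal-to-noise per printed compound spot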
Chain of Albumin (Bos taurus) (P02769 whole entry, looked up): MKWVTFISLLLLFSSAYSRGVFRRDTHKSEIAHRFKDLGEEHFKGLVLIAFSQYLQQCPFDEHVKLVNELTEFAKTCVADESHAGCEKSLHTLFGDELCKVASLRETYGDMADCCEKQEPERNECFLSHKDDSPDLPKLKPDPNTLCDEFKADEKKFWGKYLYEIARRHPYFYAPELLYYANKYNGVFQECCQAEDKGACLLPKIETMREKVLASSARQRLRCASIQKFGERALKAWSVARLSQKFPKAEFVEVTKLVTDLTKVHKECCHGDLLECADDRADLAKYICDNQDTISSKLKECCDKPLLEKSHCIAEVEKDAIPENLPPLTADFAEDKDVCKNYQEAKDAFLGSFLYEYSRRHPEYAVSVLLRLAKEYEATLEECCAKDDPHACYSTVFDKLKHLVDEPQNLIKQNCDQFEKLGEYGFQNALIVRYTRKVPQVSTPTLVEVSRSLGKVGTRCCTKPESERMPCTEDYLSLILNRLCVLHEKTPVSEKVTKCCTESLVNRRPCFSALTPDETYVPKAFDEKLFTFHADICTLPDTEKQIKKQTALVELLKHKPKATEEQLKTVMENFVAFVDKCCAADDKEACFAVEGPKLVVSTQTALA

[1] = probe aXIP binding to arrayed compounds – biochemical, NeuroSMM set, 635/667 nm fluorescence, primary screen (AID 1119); conditions: small-molecule microarray, higher = more signal, called active from +8 up or from −8 down;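 also: probe is the protein aXip251-270 applied at 1 µg/mL to compound-printed slides; binding of probe to printed compounds measured as 667 nm fluorescence plus signal to noise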
[2] = probe aNOTCH3 binding on compound microarray – biochemical, small-molecule microarray, 635/667 nm fluorescence, primary screen (AID 1120); conditions: higher = more signal;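 also: probe is a biotin-tagged antibody raised against NOTCH3 rather than NOTCH3 protein; score merges spot fluorescence near 667 nm with spot signal to noise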
[3] = probe aNOTCH2 binding on compound microarray – biochemical, small-molecule microarray, 635/667 nm fluorescence, primary screen (AID 1121); conditions: higher = more signal;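 also: score merges feature fluorescence read at 667 nm with its signal to noise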
[4] = molecular target: Carbonic anhydrase 2 (Homo sapiens) (UniProt P00918); experiment: compounds binding carbonic anhydrase 2 – biochemical, small-molecule microarray, Alexa647-labelled CAII, profiling panel (AID 1122); conditions: CAII-A647 binding fluorescence, higher = more signal
[5] = COS7 lysate on small-molecule microarray, probe aHis, 635 nm (AID 1123); conditions: COS7 cell lysate, fluorescence, higher = more signal;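 also: z-score combines 667nm fluorescence intensity with signal-to-noise per printed compound spot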
[6] = probe aLAP1 signal on lysate-treated microarray – cell lysate, small-molecule microarray, COS7 lysate, primary screen (AID 1124); conditions: probe aLAP1, fluorescence, higher = more signal;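 also: lysate comes from COS7 cells expressing LAP1 and is applied at 0.3 µg/mL; score merges spot fluorescence near 667 nm with signal-to-noise over triplicate slides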
Sam68 (KHDRBS1) = experiment: compounds binding KHDRBS1 protein – biochemical, small-molecule microarray, 635 nm fluorescence, primary screen (AID 1125); conditions: higher = more signal;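 also: score merges 667 nm channel intensity with signal to noise over triplicate slides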
[7] = system: Chordin-like protein 2 (CHRDL2); experiment: compounds binding chordin-like 2 – biochemical, small-molecule microarray, 635 nm fluorescence, primary screen (AID 1126); conditions: fluorescence 635 nm, higher = more signal;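 also: printed compound slides probed with Chrdl2 protein at 4 µg/mL for 1 h at 4 C; score merges 667 nm emission intensity with signal to noise over three replicate slides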
[8] = molecular target: Concanavalin-A (Canavalia ensiformis) (UniProt P02866); experiment: compounds binding concanavalin A lectin – biochemical, small-molecule microarray, Alexa647 label, 635 nm, artefact control for SMM control protein annotation, primary screen (AID 1127); conditions: ConA-A647 binding fluorescence, higher = more signal;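 also: z combines 667 nm emission intensity with signal-to-noise across three replicate slides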
Chain of Concanavalin-A (Canavalia ensiformis) (P02866 whole entry, looked up): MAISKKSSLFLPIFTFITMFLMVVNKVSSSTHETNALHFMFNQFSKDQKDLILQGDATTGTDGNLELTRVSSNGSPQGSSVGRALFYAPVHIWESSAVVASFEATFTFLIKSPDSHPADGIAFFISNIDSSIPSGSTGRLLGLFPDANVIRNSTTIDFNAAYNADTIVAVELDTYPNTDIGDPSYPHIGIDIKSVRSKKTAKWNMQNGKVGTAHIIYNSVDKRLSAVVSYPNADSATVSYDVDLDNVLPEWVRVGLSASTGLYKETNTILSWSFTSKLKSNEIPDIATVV

[9] = compounds binding Alexa647 anti-His antibody – biochemical, small-molecule microarray, 635 nm fluorescence, artefact control for SMM control protein annotation, primary screen (AID 1128); conditions: higher = more signal;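 also: score merges feature fluorescence with signal-to-noise for each printed compound spot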
[10] = system: Human papillomavirus type 1a E7 protein (residues 1-88); experiment: HPV1a E7 small-molecule binders, primary screen, biochemical, small-molecule microarray, residues 1-88, 635 nm (AID 1129); conditions: small-molecule microarray binding, fluorescence 635 nm; higher = more signal
[11] = molecular target: Focal adhesion kinase 1 (Homo sapiens) (UniProt Q05397); experiment: PTK2 protein binding on printed compound slides – biochemical, small-molecule microarray, 635/667 nm fluorescence, BSA, DTT, primary screen (AID 1130); conditions: 635 nm fluorescence, higher = more signal;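 also: composite of spot emission at 667 nm and signal to noise over triplicate slides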
Chain of Focal adhesion kinase 1 (Homo sapiens) (Q05397 whole entry, looked up): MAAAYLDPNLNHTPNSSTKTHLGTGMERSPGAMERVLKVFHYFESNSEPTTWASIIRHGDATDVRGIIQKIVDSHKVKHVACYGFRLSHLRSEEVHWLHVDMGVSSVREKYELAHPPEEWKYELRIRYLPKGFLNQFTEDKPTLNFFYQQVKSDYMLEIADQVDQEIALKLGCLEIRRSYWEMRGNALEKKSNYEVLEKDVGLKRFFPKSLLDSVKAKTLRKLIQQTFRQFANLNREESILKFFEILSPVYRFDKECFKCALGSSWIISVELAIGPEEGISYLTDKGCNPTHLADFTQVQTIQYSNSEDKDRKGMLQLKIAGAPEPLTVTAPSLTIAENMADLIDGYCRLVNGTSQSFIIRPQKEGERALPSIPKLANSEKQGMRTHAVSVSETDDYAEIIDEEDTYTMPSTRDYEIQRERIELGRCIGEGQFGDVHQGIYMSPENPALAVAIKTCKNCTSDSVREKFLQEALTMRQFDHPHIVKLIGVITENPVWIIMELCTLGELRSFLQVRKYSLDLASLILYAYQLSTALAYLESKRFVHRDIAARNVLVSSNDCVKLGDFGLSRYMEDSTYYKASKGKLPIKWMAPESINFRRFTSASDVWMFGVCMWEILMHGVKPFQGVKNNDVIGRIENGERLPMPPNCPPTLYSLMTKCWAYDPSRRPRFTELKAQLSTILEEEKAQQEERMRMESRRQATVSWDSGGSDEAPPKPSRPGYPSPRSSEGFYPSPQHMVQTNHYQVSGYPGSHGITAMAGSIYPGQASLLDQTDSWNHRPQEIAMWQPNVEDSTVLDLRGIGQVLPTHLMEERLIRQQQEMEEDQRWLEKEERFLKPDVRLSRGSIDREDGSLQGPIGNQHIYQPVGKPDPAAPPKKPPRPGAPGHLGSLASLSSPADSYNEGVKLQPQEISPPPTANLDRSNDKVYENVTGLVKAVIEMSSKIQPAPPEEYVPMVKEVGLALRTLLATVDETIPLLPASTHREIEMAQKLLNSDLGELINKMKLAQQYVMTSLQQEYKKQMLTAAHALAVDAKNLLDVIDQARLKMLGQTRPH

[12] = system: Fibrinogen (Alexa647-labelled); experiment: Alexa647-fibrinogen binding to printed small molecules – biochemical, small-molecule microarray, 635/667 nm fluorescence, artefact control for SMM control-protein annotation, profiling panel (AID 1131); conditions: fibrinogen-A647 binding fluorescence, higher = more signal;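 also: z-score merges 667 nm fluorescence with per-spot signal-to-noise over triplicate slides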
[13] = molecular target: Follistatin (Homo sapiens) (UniProt P19883); experiment: FST protein binding to printed compounds – biochemical, small-molecule microarray, 635/667 nm fluorescence, primary screen (AID 1132); conditions: 635 nm fluorescence, higher = more signal
Chain of Follistatin (Homo sapiens) (P19883 whole entry, looked up): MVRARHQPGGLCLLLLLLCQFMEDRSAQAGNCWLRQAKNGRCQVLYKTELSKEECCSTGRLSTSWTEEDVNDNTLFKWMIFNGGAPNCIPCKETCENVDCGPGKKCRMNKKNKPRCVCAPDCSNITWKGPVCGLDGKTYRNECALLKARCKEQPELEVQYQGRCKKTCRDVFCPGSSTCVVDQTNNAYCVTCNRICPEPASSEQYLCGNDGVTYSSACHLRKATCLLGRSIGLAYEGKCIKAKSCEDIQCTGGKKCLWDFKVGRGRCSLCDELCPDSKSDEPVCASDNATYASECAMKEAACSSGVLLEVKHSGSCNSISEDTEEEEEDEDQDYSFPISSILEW

[14] = molecular target: Fibroblast growth factor 2 (Homo sapiens) (UniProt P09038); experiment: basic fibroblast growth factor binding to printed compounds – biochemical, small-molecule microarray, 635/667 nm fluorescence, primary screen (AID 1133); conditions: FGF2, fluorescence 635/667, higher = more signal
Chain of Fibroblast growth factor 2 (Homo sapiens) (P09038 whole entry, looked up): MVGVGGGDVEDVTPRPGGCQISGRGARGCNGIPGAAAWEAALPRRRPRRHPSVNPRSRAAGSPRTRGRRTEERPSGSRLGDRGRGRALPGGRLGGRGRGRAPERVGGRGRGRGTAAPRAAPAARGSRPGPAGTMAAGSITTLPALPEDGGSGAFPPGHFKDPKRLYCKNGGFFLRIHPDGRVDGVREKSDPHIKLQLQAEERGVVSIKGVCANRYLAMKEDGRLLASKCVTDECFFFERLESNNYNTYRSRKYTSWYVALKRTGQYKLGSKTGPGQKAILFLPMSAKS

[15] = JC-1 mitochondrial potential readout, lung cancer cells – cell-based, A549, JC-1 fluorescence, basal, 24 h, 100 nL, profiling panel (AID 1138); conditions: higher = more signal;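 also: A549 lung adenocarcinoma cells under basal conditions with no added stimulus; test concentration not given here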
Lefty1 = Lefty1 protein binding to printed compounds – biochemical, small-molecule microarray, 635/667 nm fluorescence, primary screen (AID 1139); conditions: fluorescence 635/667, higher = more signal
[16] = system: wheat germ agglutinin (Triticum aestivum), Alexa647-labelled; experiment: Alexa647-WGA lectin binding to printed small molecules – biochemical, small-molecule microarray, 635/667 nm fluorescence, artefact control for SMM control-protein annotation, profiling panel (AID 1140); conditions: WGA-A647 binding, 635 nm fluorescence, higher = more signal;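 also: score merges 667 nm feature emission with signal to noise over triplicate slides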
[17] = molecular target: Luciferin 4-monooxygenase (Photinus pyralis) (UniProt P08659); experiment: inhibition of purified Photinus pyralis luciferase – biochemical, luminescence, purified enzyme, 2006 set, primary screen (AID 1141); conditions: purified firefly luciferase, SteadyGlo luminescence, 30 min; higher = more signal, called active from +8 up or from −8 down;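 also: cell-free assay with purified firefly luciferase at 100 ng per well in PBS; test concentration not given here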
Chain of Luciferin 4-monooxygenase (Photinus pyralis) (P08659 whole entry, looked up): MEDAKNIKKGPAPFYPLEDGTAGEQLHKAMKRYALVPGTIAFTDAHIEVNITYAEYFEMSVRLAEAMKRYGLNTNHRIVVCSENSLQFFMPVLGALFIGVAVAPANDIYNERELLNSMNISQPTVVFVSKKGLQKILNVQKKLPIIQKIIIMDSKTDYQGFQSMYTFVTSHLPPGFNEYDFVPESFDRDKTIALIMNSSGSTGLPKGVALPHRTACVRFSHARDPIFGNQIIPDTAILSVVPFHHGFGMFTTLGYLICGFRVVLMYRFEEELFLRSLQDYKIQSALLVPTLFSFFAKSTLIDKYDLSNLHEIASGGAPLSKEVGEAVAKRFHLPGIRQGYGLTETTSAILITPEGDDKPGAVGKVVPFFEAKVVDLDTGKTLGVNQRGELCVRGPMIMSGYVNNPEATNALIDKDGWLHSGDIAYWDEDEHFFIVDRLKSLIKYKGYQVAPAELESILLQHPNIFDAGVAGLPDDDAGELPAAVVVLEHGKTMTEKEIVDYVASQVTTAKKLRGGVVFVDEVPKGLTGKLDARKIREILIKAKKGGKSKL

| Compound | composite z-score (Albumin (Bos taurus)) | composite Z-score [1] | composite z-score [2] | composite z-score [3] | composite z-score [4] | composite z-score [5] | composite z-score [6] | composite z-score (Sam68 (KHDRBS1)) | composite z-score [7] | composite z-score [8] | composite z-score [9] | composite z-score [10] | composite z-score [11] | composite z-score [12] | composite z-score [13] | composite z-score [14] | z-score [15] | composite z-score (Lefty1) | composite z-score [16] | z-score [17] |
| --- | --- | --- | --- | --- | --- | --- | --- | --- | --- | --- | --- | --- | --- | --- | --- | --- | --- | --- | --- | --- |
| C=CCN(C(=O)C(c1cccs1)N(C(=O)/C=C\C(=O)O)c1ccc(CCO)cc1)C(C)(C)C (stereo not given) | 0.779 and 0.432 | -0.374 (inactive) and -0.419 (inactive) | -0.312 and -0.448 | -0.0708 and -0.0924 | 0.663 and 0.867 | 2.45 and 2.51 | 0.904 and 1.16 | -0.847 and -1.43 | -1.74 and -2.91 | -0.941 and -0.744 | 0.381 and 2.21 | 0.07 and 0.0514 | 0.721 and -0.265 | -0.548 and -3.6 | -0.985 and -1.66 | -1.22 and -1.05 | 0.428 and 0.741 | -1.76 and -2 | 0.559 and -0.287 | -0.928 (inactive) and -0.538 (inactive) |
| COCn1c2ccccc2c2nnc(C(C)=O)nc21 | -0.565 and -0.0926 | -0.158 (inactive) and -0.123 (inactive) | -0.0647 and 0.106 | -0.131 and -0.126 | 0.158 and -0.258 | -0.0769 and 0.263 | 0.325 and 0.155 | 0.132 and 0.584 | 0.488 and 0.54 | 0.133 and -0.0846 | 0.185 and -0.0618 | -0.582 and -0.0453 | 0.0699 and -0.0566 | -0.0349 and 0.202 | 0.295 and 0.221 | 0.537 and 0.273 | -1.22 and -1.45 | 0.419 and 0.53 | -0.114 and -0.144 | 0.891 (inactive) and 0.305 (inactive) |
| Cc1ccc(S(=O)(=O)N[C@H]2COC(=O)[C@@H](C)COC(=O)[C@H](C)NC(=O)CC=C[C@H]2C)cc1 | -0.965 | 1.17 (inactive) | -0.0931 | -0.14 | -0.338 | -0.49 | -0.34 | 0.122 | 0.954 | -0.681 | -0.293 | -0.336 | -0.295 | -0.343 | 0.162 | 1.09 | 0.637 | 0.72 | -0.634 | -0.402 (inactive) |
| C=CCN(C(=O)C(c1cccs1)N(CCOCCO)C(=O)/C=C\C(=O)O)C(C)(C)C (stereo not given) | -0.503 and -0.823 | -0.48 (inactive) and -0.0662 (inactive) | -0.387 and -0.349 | -0.148 and -0.126 | 0.847 and 0.9 | -0.851 and 0.606 | -0.957 and 0.0378 | -1.33 and -0.246 | -2.31 and -1.58 | -1.4 and -1.67 | -1.68 and -1.56 | -1.4 and -0.488 | -1.37 and -0.35 | -0.7 and -1.15 | -2.15 and -0.795 | -1.7 and -1.19 | 1.01 and 1.41 | -1.66 and -1.83 | -1.04 and -0.022 | -1.5 (inactive) and -1.32 (inactive) |
| COC(=O)C1=C(C)N(Cc2ccccc2)[C@]23O[C@](C(=O)OC)(C(=O)N2[C@@H]1c1ccccc1)[C@H]1C(=O)N(c2ccccc2)C(=O)[C@H]13 | 0.692 and 0.614 | -0.119 (inactive) and -0.275 (inactive) | 0.121 and 0.024 | 0.0793 and -0.0321 | 0.306 and 0.428 | 1.05 and -0.39 | 0.294 and 0.526 | 0.682 and 0.308 | 0.223 and 0.523 | 0.838 and 0.0089 | 0.798 and 0.258 | 1.12 and 0.575 | 0.277 and 0.0443 | 0.77 and 0.267 | 0.516 and 1.01 | 0.562 and 0.626 | 0.6 and 0.565 | 0.477 and 1.27 | 1.07 and 0.541 | -0.207 (inactive) and -0.978 (inactive) |
